± gives the standard deviation.
Each compound was assayed on Streptococcus suis HE06 (assay: percent growth relative to DMSO control; higher = less growth inhibition). Conditions: 10 µM; incubation time 18 h.
Experimental: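 CLSI broth microdilution: 5x10^4 CFU of Streptococcus suis (strain P1/7 or HE06) incubated with 10 µM Pathogen Box compound in cation-adjusted Mueller Hinton broth, 37 °C, 5% CO2, 18 h. Growth read as OD600 and expressed as percent of the DMSO-treated control (100%); mean ± SD of three independent experiments.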

Structure (SMILES)	percent growth [%]
FC(F)(F)c1ccc(N(c2cccnc2)C2CCN(c3ccc(C(F)(F)F)cn3)CC2)cc1	67.9 ± 13
CC(C)(C)c1cc(C(=O)Nc2cccnc2)cc(C(=O)Nc2cccnc2)c1	80.6 ± 4.4
Cc1cnc(N2CCN[C@@H](Cc3ccccc3)C2)nc1Oc1ccc(-n2ccnc2)cc1	98.9 ± 9.1
CCOC(=O)c1noc(N)c1-c1ccccc1	107 ± 2.4
Nc1nc2ccc(-c3cncc(Oc4ccc(F)cc4)c3)cc2[nH]1	91.8 ± 11
c1coc(CNc2nc(N3CCCCC3)nc3ccccc23)c1	78 ± 7.8
Cc1cc(C(=O)Nc2ccc(-c3ccccc3)cc2)no1	103 ± 36
CCn1ncc2c(NC3CCOCC3)c(CNC(=O)c3ccnn3C)c(C)nc21	109 ± 24
O=C1Nc2ccc(Br)cc2C12NCCc1c2[nH]c2ccccc12 (stereo unspecified)	94.7 ± 15
COc1ccc2nc(C)cc(OCC(=O)Nc3ccccc3OC)c2c1	89.9 ± 9.3
O=C(Nc1nnc(-c2ccc(Cl)cc2)o1)c1cccc(C(F)(F)F)c1	0
Cc1cc(C)c2cc(C(=O)NC3CCCCCCC3)[nH]c2c1	90.5 ± 14
CC[C@@H]([C@H](C)O)n1ncn(-c2ccc(N3CCN(c4ccc(OC[C@@H]5CO[C@@](Cn6cncn6)(c6ccc(F)cc6F)C5)cc4)CC3)cc2)c1=O	76.2 ± 4.8
COC(=O)c1ccc(F)cc1NS(=O)(=O)c1cccc(-c2cnn(Cc3ccccc3)c2)c1	99.6 ± 8.2
COc1ccc(OC)c(NCc2ccc3nc(N)nc(N)c3c2Cl)c1	4.05 ± 6.3
COc1cc(Br)cc2cc(C(=O)Nc3cccc(C(F)(F)F)c3)c(=O)oc12	116 ± 26
COC(=O)Nc1nc2cc(C(=O)c3ccccc3)ccc2[nH]1	86 ± 8.2
CCc1ccc(S(=O)(=O)Nc2cc(CN3CCN(CCC(C)C)CC3)ccc2C)cc1	95.7 ± 12
CC1=NN(c2nc3ccccc3s2)C(=O)C1Cc1cccc2ccccc12 (stereo unspecified)	0.762 ± 0.8
CC(C)C(C(=O)Nc1ccc(S(=O)(=O)N(C)C)cc1)c1ccc(Cl)cc1 (stereo unspecified)	110 ± 24
COc1ccc(C2=NCCN2)cc1-c1cn(-c2cccc(C3=NCCN3)c2)nn1	99.9 ± 10
